Of roughly 8,800 targets only a part is listed; those with a hit were picked by preference. About 0.5% of all pairs of compound and target were hits. A number with no mark means an inactive call.
Legend:
Experiment in all cases: log2 fold change, soluble protein after heating vs DMSO (PISA); higher = thermal stabilisation; K562 lysate, 10 uM; active = over 0.2 and 3.5 SD of the protein, either way, in both replicates (recomputed)
lapatinib = compound: CS(=O)(=O)CCNCc1ccc(-c2ccc3ncnc(Nc4ccc(OCc5cccc(F)c5)c(Cl)c4)c3c2)o1 [lapatinib]
How it was run: (§1)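 The values are log-two fold changes in thermal stability compared with solvent controls and come from duplicates. They were obtained by TMTpro 16plex LC-MS/MS, with channel sums equalised, on the supernatant after 21,000xg for 90 min. That supernatant came from crude K562 extract at 1 mg/mL protein treated with 10 μM compound for 30 min, heated for 3 min across 48°C-58°C, pooled and brought to 0.5% NP-40 at 4°C.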

pictilisib = compound: CS(=O)(=O)N1CCN(Cc2cc3nc(-c4cccc5[nH]ncc45)nc(N4CCOCC4)c3s2)CC1 [pictilisib]
How it was run: as §1

crizotinib = compound: C[C@@H](Oc1cc(-c2cnn(C3CCNCC3)c2)cnc1N)c1c(Cl)ccc(F)c1Cl [crizotinib]
How it was run: as §1

[1] = compound: C[C@H](C1=CC=C(C=C1)C(=O)NC2=C3C=CNC3=NC=C2)N
How it was run: as §1

duvelisib = compound: C[C@H](Nc1ncnc2nc[nH]c12)c1cc2cccc(Cl)c2c(=O)n1-c1ccccc1 [duvelisib]
How it was run: as §1

gandotinib = compound: Cc1cc(Nc2cc(CN3CCOCC3)c3nc(C)c(Cc4ccc(Cl)cc4F)n3n2)n[nH]1 [gandotinib]
How it was run: as §1

tozasertib = compound: Cc1cc(Nc2cc(N3CCN(C)CC3)nc(Sc3ccc(NC(=O)C4CC4)cc3)n2)n[nH]1 [tozasertib]
How it was run: as §1

doramapimod = compound: Cc1ccc(-n2nc(C(C)(C)C)cc2NC(=O)Nc2ccc(OCCN3CCOCC3)c3ccccc23)cc1 [doramapimod]
How it was run: as §1

bafetinib = compound: Cc1ccc(NC(=O)c2ccc(CN3CC[C@H](N(C)C)C3)c(C(F)(F)F)c2)cc1Nc1nccc(-c2cncnc2)n1 [bafetinib]
How it was run: as §1

[2] = compound: Cc1cccc(CC(=O)N2CCc3c2ccc(-c2cn(C)c4ncnc(N)c24)c3F)n1
How it was run: as §1

Sequence of UniProt Q6ZPD9 (Q6ZPD9 whole entry, looked up): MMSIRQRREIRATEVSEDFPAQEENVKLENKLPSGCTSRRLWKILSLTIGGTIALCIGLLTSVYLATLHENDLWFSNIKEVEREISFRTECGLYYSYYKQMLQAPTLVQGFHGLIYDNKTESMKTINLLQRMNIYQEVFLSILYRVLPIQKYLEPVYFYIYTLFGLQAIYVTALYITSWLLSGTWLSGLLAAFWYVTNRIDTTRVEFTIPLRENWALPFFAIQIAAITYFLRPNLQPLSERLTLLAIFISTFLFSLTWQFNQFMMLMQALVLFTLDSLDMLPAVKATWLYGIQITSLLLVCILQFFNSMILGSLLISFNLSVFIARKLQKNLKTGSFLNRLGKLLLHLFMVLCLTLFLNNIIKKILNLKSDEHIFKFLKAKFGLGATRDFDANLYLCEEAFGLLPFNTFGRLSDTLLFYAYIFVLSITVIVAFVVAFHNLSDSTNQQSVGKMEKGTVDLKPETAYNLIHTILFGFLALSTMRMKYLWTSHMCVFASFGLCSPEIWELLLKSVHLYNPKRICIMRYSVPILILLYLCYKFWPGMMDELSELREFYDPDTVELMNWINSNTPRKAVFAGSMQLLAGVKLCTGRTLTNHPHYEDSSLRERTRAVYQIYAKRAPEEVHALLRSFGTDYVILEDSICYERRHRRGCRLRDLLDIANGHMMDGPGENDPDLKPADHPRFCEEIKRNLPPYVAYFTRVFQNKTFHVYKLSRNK
Sequence of UniProt Q9NQI0 (Q9NQI0 whole entry, looked up): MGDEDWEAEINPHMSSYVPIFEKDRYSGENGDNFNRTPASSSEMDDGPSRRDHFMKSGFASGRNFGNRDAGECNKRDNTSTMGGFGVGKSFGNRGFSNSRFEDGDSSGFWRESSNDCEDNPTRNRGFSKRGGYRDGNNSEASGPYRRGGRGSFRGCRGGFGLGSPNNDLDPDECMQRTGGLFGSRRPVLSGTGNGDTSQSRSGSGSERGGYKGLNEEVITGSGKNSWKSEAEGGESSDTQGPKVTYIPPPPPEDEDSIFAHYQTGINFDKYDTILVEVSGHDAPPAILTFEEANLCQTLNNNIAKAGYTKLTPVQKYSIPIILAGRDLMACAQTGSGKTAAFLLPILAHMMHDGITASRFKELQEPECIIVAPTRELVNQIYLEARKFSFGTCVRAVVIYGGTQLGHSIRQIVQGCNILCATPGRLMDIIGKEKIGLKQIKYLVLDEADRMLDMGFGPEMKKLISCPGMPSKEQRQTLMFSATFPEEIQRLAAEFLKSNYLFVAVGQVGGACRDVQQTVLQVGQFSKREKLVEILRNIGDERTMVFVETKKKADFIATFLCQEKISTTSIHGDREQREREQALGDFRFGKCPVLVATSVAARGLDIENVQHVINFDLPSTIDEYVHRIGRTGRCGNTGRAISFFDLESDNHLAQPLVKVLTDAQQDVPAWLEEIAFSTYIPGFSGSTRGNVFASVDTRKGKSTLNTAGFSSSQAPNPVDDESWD
Sequence of UniProt Q08345 (Q08345 whole entry, looked up): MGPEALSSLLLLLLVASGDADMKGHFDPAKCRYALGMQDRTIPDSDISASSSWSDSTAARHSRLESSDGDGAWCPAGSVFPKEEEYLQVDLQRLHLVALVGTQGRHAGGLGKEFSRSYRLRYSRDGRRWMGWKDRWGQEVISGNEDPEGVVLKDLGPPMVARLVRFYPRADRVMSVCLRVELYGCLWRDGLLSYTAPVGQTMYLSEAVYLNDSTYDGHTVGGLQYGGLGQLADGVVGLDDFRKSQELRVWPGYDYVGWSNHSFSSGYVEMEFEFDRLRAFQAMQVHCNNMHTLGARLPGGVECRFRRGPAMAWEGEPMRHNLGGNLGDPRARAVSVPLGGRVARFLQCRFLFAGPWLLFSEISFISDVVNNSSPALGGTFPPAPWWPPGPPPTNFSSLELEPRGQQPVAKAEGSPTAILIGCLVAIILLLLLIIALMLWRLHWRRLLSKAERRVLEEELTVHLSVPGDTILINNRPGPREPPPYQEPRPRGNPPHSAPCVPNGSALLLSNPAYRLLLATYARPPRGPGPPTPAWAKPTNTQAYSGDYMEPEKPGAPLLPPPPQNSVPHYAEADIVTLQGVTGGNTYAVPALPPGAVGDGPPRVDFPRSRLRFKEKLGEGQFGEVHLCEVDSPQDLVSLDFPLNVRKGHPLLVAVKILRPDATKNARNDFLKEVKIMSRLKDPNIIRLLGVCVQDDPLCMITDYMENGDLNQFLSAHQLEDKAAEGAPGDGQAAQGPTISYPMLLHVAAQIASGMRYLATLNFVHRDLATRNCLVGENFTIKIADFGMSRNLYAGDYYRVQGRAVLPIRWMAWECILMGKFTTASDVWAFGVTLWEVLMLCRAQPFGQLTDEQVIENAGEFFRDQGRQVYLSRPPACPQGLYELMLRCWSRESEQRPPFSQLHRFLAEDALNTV
Sequence of UniProt P67870 (P67870 whole entry, looked up): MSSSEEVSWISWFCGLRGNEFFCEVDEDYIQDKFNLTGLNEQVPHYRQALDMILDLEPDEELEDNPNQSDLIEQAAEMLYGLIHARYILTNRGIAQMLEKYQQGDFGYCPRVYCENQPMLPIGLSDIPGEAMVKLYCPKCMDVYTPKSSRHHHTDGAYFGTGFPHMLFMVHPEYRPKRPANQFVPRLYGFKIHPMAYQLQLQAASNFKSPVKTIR
Sequence of UniProt P51790 (P51790 whole entry, looked up): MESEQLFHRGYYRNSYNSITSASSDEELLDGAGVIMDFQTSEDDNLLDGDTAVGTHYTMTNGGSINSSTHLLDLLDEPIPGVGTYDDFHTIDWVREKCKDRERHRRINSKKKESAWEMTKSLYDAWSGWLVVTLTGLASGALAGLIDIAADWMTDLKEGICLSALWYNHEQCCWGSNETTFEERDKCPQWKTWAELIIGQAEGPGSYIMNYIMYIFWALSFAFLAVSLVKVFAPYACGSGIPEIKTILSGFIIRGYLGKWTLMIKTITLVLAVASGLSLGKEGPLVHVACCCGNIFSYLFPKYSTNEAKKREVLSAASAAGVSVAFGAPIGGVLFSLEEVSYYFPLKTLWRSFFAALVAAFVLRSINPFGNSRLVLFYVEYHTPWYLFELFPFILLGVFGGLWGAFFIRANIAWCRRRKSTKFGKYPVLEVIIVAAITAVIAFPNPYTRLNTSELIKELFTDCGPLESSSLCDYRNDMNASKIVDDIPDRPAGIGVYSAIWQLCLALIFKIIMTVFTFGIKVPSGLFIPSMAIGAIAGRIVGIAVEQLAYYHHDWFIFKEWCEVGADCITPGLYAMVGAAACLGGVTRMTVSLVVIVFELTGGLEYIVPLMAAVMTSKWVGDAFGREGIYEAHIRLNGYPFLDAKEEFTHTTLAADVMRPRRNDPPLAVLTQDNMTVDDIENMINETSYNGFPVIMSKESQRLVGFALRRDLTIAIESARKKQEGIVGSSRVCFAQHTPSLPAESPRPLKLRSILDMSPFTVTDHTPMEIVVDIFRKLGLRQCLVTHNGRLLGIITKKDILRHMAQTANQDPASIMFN
Sequence of UniProt P61024 (P61024 whole entry, looked up): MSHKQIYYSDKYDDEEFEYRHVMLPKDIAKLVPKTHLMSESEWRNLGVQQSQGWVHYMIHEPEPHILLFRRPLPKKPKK
Sequence of UniProt O75122 (O75122 whole entry, looked up): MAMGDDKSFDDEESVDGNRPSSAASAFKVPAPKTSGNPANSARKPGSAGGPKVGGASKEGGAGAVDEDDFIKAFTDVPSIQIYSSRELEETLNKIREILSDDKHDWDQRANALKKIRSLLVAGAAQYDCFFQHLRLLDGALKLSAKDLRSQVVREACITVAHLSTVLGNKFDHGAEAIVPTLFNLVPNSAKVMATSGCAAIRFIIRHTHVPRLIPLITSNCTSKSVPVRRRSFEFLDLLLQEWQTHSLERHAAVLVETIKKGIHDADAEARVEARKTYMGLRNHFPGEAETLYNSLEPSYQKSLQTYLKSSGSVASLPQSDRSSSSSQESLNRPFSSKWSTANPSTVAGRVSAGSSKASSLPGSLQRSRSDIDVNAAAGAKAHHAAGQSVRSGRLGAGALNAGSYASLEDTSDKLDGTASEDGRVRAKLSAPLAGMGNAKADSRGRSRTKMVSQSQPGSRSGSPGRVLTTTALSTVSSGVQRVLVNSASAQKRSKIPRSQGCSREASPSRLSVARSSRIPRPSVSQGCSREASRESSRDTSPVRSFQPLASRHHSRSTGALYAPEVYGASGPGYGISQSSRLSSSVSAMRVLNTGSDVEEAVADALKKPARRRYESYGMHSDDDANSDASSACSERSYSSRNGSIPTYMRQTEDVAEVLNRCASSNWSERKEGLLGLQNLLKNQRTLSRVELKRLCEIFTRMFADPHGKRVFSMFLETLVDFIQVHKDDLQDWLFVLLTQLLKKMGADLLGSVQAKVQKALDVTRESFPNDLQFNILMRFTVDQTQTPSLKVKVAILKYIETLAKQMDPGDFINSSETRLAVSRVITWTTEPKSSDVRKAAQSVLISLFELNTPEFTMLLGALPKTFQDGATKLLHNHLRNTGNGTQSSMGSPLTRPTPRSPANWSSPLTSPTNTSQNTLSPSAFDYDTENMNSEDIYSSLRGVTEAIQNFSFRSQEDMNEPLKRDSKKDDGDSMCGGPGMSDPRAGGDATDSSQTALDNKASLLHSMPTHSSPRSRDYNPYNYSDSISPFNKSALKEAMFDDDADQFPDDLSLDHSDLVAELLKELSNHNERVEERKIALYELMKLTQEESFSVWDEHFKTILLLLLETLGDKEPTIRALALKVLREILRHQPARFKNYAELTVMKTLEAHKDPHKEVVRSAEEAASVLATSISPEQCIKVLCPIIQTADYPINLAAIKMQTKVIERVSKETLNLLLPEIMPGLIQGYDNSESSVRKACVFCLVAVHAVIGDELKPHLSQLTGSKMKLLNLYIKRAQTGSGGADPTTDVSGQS
Sequence of UniProt O15247 (O15247 whole entry, looked up): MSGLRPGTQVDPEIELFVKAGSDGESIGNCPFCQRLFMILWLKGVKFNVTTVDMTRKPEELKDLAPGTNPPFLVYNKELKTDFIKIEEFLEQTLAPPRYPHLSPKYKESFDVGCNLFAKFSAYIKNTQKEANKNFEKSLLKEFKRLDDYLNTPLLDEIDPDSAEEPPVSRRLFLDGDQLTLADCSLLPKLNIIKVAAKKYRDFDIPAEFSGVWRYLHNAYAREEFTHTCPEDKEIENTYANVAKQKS

| Target | log2 fold change (lapatinib) | log2 fold change (pictilisib) | log2 fold change (crizotinib) | log2 fold change [1] | log2 fold change (duvelisib) | log2 fold change (gandotinib) | log2 fold change (tozasertib) | log2 fold change (doramapimod) | log2 fold change (bafetinib) | log2 fold change [2] |
| --- | --- | --- | --- | --- | --- | --- | --- | --- | --- | --- |
| CKS1B (UniProt P61024) | 0.039 | 0.002 | 0.094 | 0.302 (active) | -0.045 | -0.183 | 0.047 | 0.023 | 0.068 | -0.324 (active) |
| DPY19L3 (UniProt Q6ZPD9) | -0.077 | -0.268 | -0.107 | – | – | – | 0.057 | -0.081 | -0.113 | – |
| CLCN3 isoform 2 (UniProt P51790) | 0.047 | – | -0.047 | -0.075 | 0.034 | -0.018 | -0.011 | 0.026 | -0.005 | 0.024 |
| CORO7 isoform 3 (UniProt P57737) | 0.009 | -0.016 | -0.063 | 0.06 | 0.004 | -0.119 | 0.005 | 0.013 | 0.001 | -0.067 |
| DENND1B (UniProt Q6P3S1) | 0.1 | 0.096 | -0.019 | 0.003 | -0.08 | -0.194 | – | -0.072 | 0.154 | -0.03 |
| CHMP4A (UniProt H0YIN6) | -0.078 | -0.071 | -0.211 | -0.091 | 0 | 0.451 | – | -0.059 | -0.098 | 0.325 |
| DOCK7 (UniProt Q96N67) | -0.003 | -0.016 | -0.022 | -0.107 | -0.004 | -0.103 | 0.047 | 0.012 | -0.032 | 0.102 |
| DDX4 (UniProt Q9NQI0) | -0.045 | 0.035 | – | -0.481 (active) | 0.02 | 0.132 | 0.078 | – | -0.167 | 0.174 |
| COG3 (UniProt Q96JB2) | -0.036 | -0.054 | -0.062 | -0.036 | 0.006 | -0.064 | 0.015 | 0.03 | 0.003 | 0.093 |
| CSDE1 isoform 3 (UniProt O75534) | 0.184 | -0.141 | -0.179 | 0.139 | – | -0.043 | – | 0.055 | 0.126 | -0.058 |
| DLD (UniProt P09622) | -0.003 | 0.009 | -0.001 | -0.067 | -0.012 | 0.047 | -0.016 | -0.001 | 0.005 | 0.012 |
| CLPTM1L (UniProt Q96KA5) | -0.095 | – | -0.021 | -0.092 | -0.049 | -0.233 (active) | 0.004 | -0.098 | -0.064 | 0.137 |
| CYCS (UniProt P99999) | 0.015 | -0.033 | 0.036 | -0.054 | -0.039 | 0.056 | -0.004 | -0.029 | 0.06 | -0.006 |
| DIAPH1 (UniProt H9KV28) | 0.003 | 0.087 | -0.047 | -0.039 | – | 0.199 | 0.049 | 0.099 | -0.171 | 0.158 |
| CSNK2B (UniProt P67870) | -0.052 | 0.023 | -0.073 | 0.027 | -0.053 | 0.016 | 0.004 | 0.022 | 0.064 | -0.05 |
| DAZAP1 (UniProt Q96EP5) | 0.017 | -0.043 | 0.073 | 0.035 | 0.015 | 0 | 0.064 | 0.003 | 0.243 | -0.04 |
| DESI2 (UniProt Q9BSY9) | – | – | – | -0.095 | – | -0.078 | -0.095 | – | – | 0.316 |
| DNA2 (UniProt P51530) | – | – | -0.046 | 0.052 | -0.02 | 0.013 | -0.07 | 0.051 | – | -0.017 |
| CUX1 isoform 2 (UniProt Q13948) | -0.168 | – | -0.073 | 0.104 | 0.014 | 0.041 | 0.057 | -0.12 | – | -0.089 |
| CXCL14 (UniProt O95715) | – | -0.083 | – | – | – | – | -0.021 | – | -0.649 | – |
| CSAD isoform 3 (UniProt Q9Y600) | – | -0.123 | -0.123 | – | – | – | – | 0.035 | 0.046 | – |
| CSRP2 (UniProt Q16527) | – | -0.063 | -0.157 | -0.018 | – | -0.068 | 0.118 | 0.051 | 0.072 | 0.052 |
| DDAH1 (UniProt O94760) | 0.011 | – | 0 | 0.059 | 0.186 | -0.039 | -0.044 | -0.058 | – | 0.196 |
| CLIP1 isoform 2 (UniProt P30622) | 0.066 | – | 0.018 | -0.103 | -0.053 | 0.135 | 0.047 | 0 | 0.031 | 0 |
| CYP2S1 isoform 2 (UniProt Q96SQ9) | 0.316 | – | 0.023 | – | -0.075 | – | -0.023 | -0.057 | – | – |
| DLGAP5 isoform 3 (UniProt Q15398) | – | 0.092 | – | -0.176 | -0.098 | 0.05 | – | – | 0.031 | -0.505 |

| Target | log2 fold change (lapatinib) | log2 fold change (pictilisib) | log2 fold change (crizotinib) | log2 fold change [1] | log2 fold change (duvelisib) | log2 fold change (gandotinib) | log2 fold change (tozasertib) | log2 fold change (doramapimod) | log2 fold change (bafetinib) | log2 fold change [2] |
| --- | --- | --- | --- | --- | --- | --- | --- | --- | --- | --- |
| CIC (UniProt I3L1Q4) | – | 0.065 | – | – | – | – | – | – | 0.021 | – |
| DAPK1 isoform 3 (UniProt P53355) | 0.042 | – | 0.022 | 0.188 | 0.042 | 0.058 | – | -0.141 | – | -0.383 |
| CLPB isoform 2 (UniProt Q9H078) | -0.034 | – | -0.03 | 0.024 | -0.015 | -0.093 | 0.046 | -0.01 | -0.072 | 0.039 |
| CHFR (UniProt Q96EP1) | -0.062 | – | -0.051 | – | 0.023 | – | -0.063 | -0.012 | – | – |
| COL6A3 (UniProt P12111) | – | -0.019 | -0.023 | -0.04 | 0.013 | -0.036 | – | 0.032 | 0.036 | 0.048 |
| CNNM2 (UniProt Q9H8M5) | 0.006 | – | 0.021 | -0.039 | 0.041 | -0.064 | -0.078 | -0.026 | – | 0.036 |
| DCTN1 isoform 4 (UniProt Q14203) | -0.039 | – | -0.031 | 0.054 | -0.032 | 0.121 | 0.173 | -0.103 | – | -0.239 |
| CLUH (UniProt O75153) | -0.014 | – | -0.057 | -0.012 | 0.147 | 0.004 | -0.005 | -0.007 | -0.044 | 0.032 |
| DBF4 (UniProt Q9UBU7) | – | 0 | -0.031 | -0.409 (active) | 0.004 | 0.059 | -0.009 | -0.018 | -0.028 | 0.035 |
| CSNK1A1 isoform 3 (UniProt P48729) | – | – | – | – | -0.077 | – | – | – | – | – |
| COL12A1 (UniProt Q99715) | -0.117 | – | -0.031 | – | 0.086 | – | -0.021 | 0.88 | – | – |
| CNK3/IPCEF1 isoform 2 (UniProt G9CGD6) | – | – | – | -1.84 (active) | 0.129 | 0.326 | 0.105 | – | – | 0.4 |
| CORO7 (UniProt P57737) | – | – | -0.004 | -0.139 | -0.084 | 0 | 0.092 | 0.016 | – | -0.335 |
| DNM2 isoform 4 (UniProt P50570) | 0.031 | – | 0.014 | -0.16 | 0.015 | -0.134 | -0.084 | 0.066 | – | 0.16 |
| DALRD3 (UniProt Q5D0E6) | 0.021 | – | – | -0.131 | – | -0.087 | 0.139 | – | – | 0.096 |
| CLIC2 (UniProt O15247) | -0.057 | – | -0.002 | -0.037 | -0.039 | -0.015 | -0.016 | -0.022 | -0.009 | 0.005 |
| CLIP1, A0A3B3ITA2 | – | – | -0.033 | -0.222 | – | 0.55 | – | -0.138 | – | 0.269 |
| CPLX1 (UniProt O14810) | -0.095 | – | – | – | -0.001 | – | 0.167 | – | – | – |
| CLASP2 (UniProt O75122) | 0.003 | – | 0.127 | -0.086 | – | -0.031 | 0.052 | -0.001 | -0.199 | 0.067 |
| DNAJC24 (UniProt Q6P3W2) | 0.006 | – | 0.074 | 0.152 | -0.025 | -0.162 | 0.073 | 0.042 | – | -0.134 |
| DDR1 isoform 5 (UniProt Q08345) | – | -0.075 | -0.712 (active) | 0.097 | -0.051 | -0.305 | – | – | 0.101 | 0.007 |
| CLIP1 isoform 1 (UniProt P30622) | 0.006 | – | 0.023 | -0.023 | 0.004 | 0.036 | 0.001 | 0.011 | -0.003 | -0.01 |
| COX7B (UniProt P24311) | -0.002 | – | 0.058 | 0.025 | 0.005 | 0.01 | 0.035 | 0.035 | – | 0.099 |
| CLASP2 isoform 3 (UniProt O75122) | -0.008 | – | -0.018 | -0.172 | -0.015 | 0.077 | 0.015 | 0.041 | -0.021 | 0.247 (active) |
| DHX32 (UniProt Q7L7V1) | – | – | -0.03 | -0.013 | – | -0.01 | 0.108 | 0.012 | – | -0.077 |

From the supplement of paper PMC10849652
